Measured values from PubChem BioAssay (NCATS).
This is one part of the list. A call without a number means that no potency is given here. Inconclusive results are not listed. Active and inactive are the calls of the source. The call rests on the fitted dose curve.

Each molecule was assayed on Hepatitis C virus NS3/4A protease (assay: Selectivity profile for inhibitors of NSP2Pro chikungunya virus (CHIKV): NS34A-HCV Counterscreen (AID 1964106; further: nearly all actives have a fitted effect of over 55% in size)). Settings: HCV NS3/4A protease biochemical counterscreen; series mostly up to 50.9 µM.
Excerpt: PI: Natalia J. Martinez Ph.D.
National Center for Advancing Translational Sciences (NCATS),
National Institute of Health (NIH), Rockville, Maryland
Chikungunya virus (CHIKV) is a mosquito-borne RNA virus that has emerged as one of the most important global arboviral threats in the last decade. Although the first CHIKV vaccine has recently been FDA approved for use in healthy adults at increased risk, to date, there are no available antiviral drugs for CHIKV infection. CHIKV nsP2 protease plays a crucial role in the processing of the viral polypeptide precursor to release enzymes required for viral replication, thus making it a promising drug target for antiviral discovery. Here, we established a high-throughput pipeline to identify small molecule inhibitors of nsP2 proteolytic activity. The pipeline is composed of a suite of 1,536-well in vitro assays to support quantitative high-throughput (qHTS) screening campaigns. Specifically, we developed a fluorescence resonance energy transfer (FRET)-based assay using a fluorogenic peptide substrate encompassing an endogenous cleavage site and purified recombinant protease domain (nsP2pro). Using this assay, we interrogated ~37,000 small molecules, including those in drug repurposing libraries as well as chemically diverse and medicinal chemistry-friendly compounds. Hits were selected for follow-up validation against full-length nsP2 and an additional peptide. FRET-based 1,536-well assays for papain, hepatitis C virus NS3-4A, and human furin proteases were implemented to characterize compound selectivity. […] Novel compounds were identified to be potential nsP2 inhibitors and molecular docking analyses were performed to explain the binding mode of selected hits. In vitro antiviral activity was evaluated against a subset of compounds using a high-throughput CHIKV infection assay. To our knowledge, the pipeline presented here is unprecedented for CHIKV antiviral discovery research.
PROTOCOL TABLE (as described by Inglese J, Shamu CE and Guy RK. 2007)
SEQUENCE No. (e.g., 1, 2, 3, etc.); […] (e.g., Cells, Incubation, Reagent, etc.); VALUE; DESCRIPTION.
1; Enzyme; 2 uL; 1,536-well solid-bottom, black plate (Greiner Bio One).
2; Compounds; 20 nL; Echo 655 acoustic dispenser (Beckman Coulter).
3; Incubation; 15 min; room temperature in the dark.
4: Reagent; 2 uL; Ac-DE-[Lys(5-TAMRA)]-EE-[Abu-psi(COO)Ala]-S-[Lys(ECLIPSE-7)]-amide.
5; Detection; Fluorescence; time 0, ViewLux microplate reader (PerkinElmer) 525 nm excitation, 598/25 nm emission
6; Incubation; 15 min; room temperature
7; Detection; Fluorescence; time 15; ViewLux microplate reader (PerkinElmer), 525 nm excitation, 598/25 nm emission.
NOTES (numbers refer to sequence numbers above).
1. Two microliter of NS3-4A HCV enzyme solution (5 nM final concentration) in assay buffer (20 mM Tris-HCl pH 8.0, 150 mM NaCl, with 0.01% Tween 20) were dispensed into a 1,536-well solid-bottom black plate (Greiner Bio One) using the Kalypsys Pintool Station.
2. Twenty nanoliter of compounds, positive control Aprotinin (50 uM final concentration), or neutral control DMSO were transferred to the assay plates. Compounds in counter-screen assays were tested at 11 concentrations, 1:3 dilution points from 25 uM to 0.42 nM.
3. The assay plates were incubated in the dark for 15 min.
4. After incubation, 2 uL of 0.625 uM substrate (Ac-DE-[Lys(5-TAMRA)]-EE-[Abu-psi(COO)Ala]-S-[Lys(ECLIPSE-7)]-amide) in assay buffer (for NS3-4A assay) was added using the Kalypsys Pintool Station.
5-7. Plates were immediately read at time 0 then covered with stainless steel gasket lids and incubated for 15 min at room temperature in the dark. Fluorescence intensity in the assay plates were again read after incubation using the ViewLux imager equipped with Tamara fluorescence optics. The change in fluorescence intensity over the 15-min reaction period was normalized against DMSO and inhibitor controls as described below.
[…]
Potency means the concentration at half of the fitted maximal effect.

SMILES	Potency
CCC(C)C(=O)OC1C(C)C2(O)C(C=C(CO)CC3(O)C(=O)C(C)=CC32)C2C(C)(C)C12OC(=O)C(C)C (stereo unspecified)	inactive
Cc1c(S(=O)(=O)O)oc2c1C(=O)C(=O)c1c-2ccc2c1CCCC2(C)C	inactive
N#CSc1cc(SC#N)c(N)nc1N	inactive
CC1=C(/C=C/C(C)=C/C=C/C(C)=C/C=C/C=C(C)/C=C/C=C(C)/C=C/C2=C(C)CCCC2(C)C)C(C)(C)CCC1	inactive
C=Cc1c(C)c2cc3nc(cc4[nH]c(cc5nc(cc1[nH]2)C(C)=C5CCC(=O)O)c(CCC(=O)OC)c4C)[C@@]1(C)C3=CC=C(C(=O)OC)[C@H]1C(=O)OC	inactive
O=C(O)c1cccc(-n2[nH]c(-c3ccccc3)cc2=O)c1	inactive
C[C@@H]1C[C@@H](O)[C@@]23CO[C@]2(CO)C[C@@H](O)CC3[C@@]12CC(c1ccoc1)OC2=O (stereo partly specified)	11.3 µM (active)
CO[C@]1(NC(=O)CSC(F)F)C(=O)N2C(C(=O)O)=C(CSc3nnnn3CCO)CO[C@H]21	inactive
COC([CH2][Hg])CNC(=O)c1ccccc1OCC(=O)O (stereo unspecified)	1.63 µM (active)
C=CC(=O)c1ccc2ccccc2c1	inactive
C[C@@H]1O[C@@H](O[C@@H]2[C@@H](O)[C@H](OCCc3ccc(O)c(O)c3)O[C@H](CO[C@@H]3O[C@H](CO)[C@@H](O)[C@H](O)[C@H]3O)[C@H]2OC(=O)/C=C/c2ccc(O)c(O)c2)[C@H](O)[C@H](O)[C@H]1O	inactive
CCOc1ccc(NC(=O)c2c(NC(=O)Cc3ccccc3)sc3c2CCCCC3)cc1	inactive
Cn1nnnc1Sc1ncnc2n[nH]c(-c3cccc(S(C)(=O)=O)c3)c12	316 µM (active)
CCOc1ccc(N(Cc2ccccc2)C(=O)c2nc(S(C)(=O)=O)ncc2Cl)cc1	inactive
CCOc1ccc(NC(=O)c2c(NC(=O)Cc3ccccc3)sc3c2CCC(C)C3)cc1 (stereo unspecified)	inactive
CC(=O)N[C@@H](C(=O)O[C@H]1CCC(C)(C)[C@@H]2CCC3=C(COC3=O)[C@@]12C)C(C)C	inactive
